The source of these data is PubChem BioAssay (NCI).

Test systems include SK-MEL-2 melanoma; EKVX NSCLC; SN12C renal; UO-31 renal; TK-10 renal; ACHN renal; CAKI-1 renal; A498 renal; CCRF-CEM leukemia; MOLT-4 leukemia; RPMI-8226 leukemia; OVCAR-8 ovarian; OVCAR-5 ovarian; OVCAR-4 ovarian; SK-OV-3 ovarian; IGROV1 ovarian; OVCAR-3 ovarian; HS 578T breast; NCI/ADR-RES ovarian.
What all share (assay): NCI-60 one-dose screen, 48 h (100 = growth as untreated, 0 = no growth, -100 = all killed)
Holding throughout (settings): 10 µM unless noted

This is part of a sample that, as a whole, favours compounds with a hit. Of some 83,000 tested, about 20% had one in any assay.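 Single-concentration screen, 48 h exposure, 96-well plates. Endpoint: percent growth. Below 10 = active.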 Values without a mark were called inactive. Activity calls are given as the source filed them.

As for `O=C1C=CC(=O)c2c1nc1n2CCCC1`, the growth in the assay with SK-MEL-2 melanoma is 70.6%; with EKVX NSCLC it was 104%; with SN12C renal, 74%; in the assay on UO-31 renal, 91.1%; with TK-10 renal, 109%; in the assay with ACHN renal it was 81.1%. The growth in the assay on CAKI-1 renal was 95.7%; in the assay with A498 renal, 96.3%; in the assay on CCRF-CEM leukemia it was 58.8%; in the assay with MOLT-4 leukemia it was 90.3%; in the assay with RPMI-8226 leukemia it was 116%; in the assay with OVCAR-8 ovarian, 92%. Further, the growth was 112% in the assay on OVCAR-5 ovarian; 101% in the assay with OVCAR-4 ovarian; 92.5% in the assay with SK-OV-3 ovarian; 103% in the assay with IGROV1 ovarian; 21% in the assay on OVCAR-3 ovarian; 73.1% in the assay on HS 578T breast. The growth with NCI/ADR-RES ovarian is 89.6%.
As for `CC(C)c1c(C(=O)Nc2ccccc2)c(-c2ccccc2)c(-c2ccc(F)cc2)n1CC[C@@H]1CC=CC(=O)O1`, the growth with SK-MEL-2 melanoma is -55.9% (active); in the assay on EKVX NSCLC, 34.4%; in the assay on SN12C renal, -15.5% (active); in the assay with UO-31 renal it was -75.9% (active); with TK-10 renal it was 28.5%; in the assay with ACHN renal it was -27.8% (active). Moreover, the growth with CAKI-1 renal is 4.73% (active); with A498 renal, 73.7%; in the assay on CCRF-CEM leukemia, -29.1% (active); in the assay with MOLT-4 leukemia it was -33.2% (active); in the assay on RPMI-8226 leukemia it was -25.9% (active); with OVCAR-8 ovarian, -19.9% (active). The growth in the assay on OVCAR-4 ovarian was 19.8%; in the assay with SK-OV-3 ovarian, 31.6%; in the assay with IGROV1 ovarian, -27.5% (active); in the assay with OVCAR-3 ovarian it was -73.3% (active); with HS 578T breast, 18.1%; in the assay on NCI/ADR-RES ovarian, -1.87% (active).
As for `O=C(Cn1cc(CN2C(=O)c3ccccc3S2(=O)=O)nn1)Nc1ccc([N+](=O)[O-])cc1Cl`, the growth is 91.9% with SK-MEL-2 melanoma; 103% in the assay with EKVX NSCLC; 94.3% with SN12C renal; 82.7% with UO-31 renal; 112% in the assay on TK-10 renal; 95.3% with ACHN renal. Further, the growth was 91.8% with CAKI-1 renal; 103% with A498 renal; 93.4% with CCRF-CEM leukemia; 96.5% in the assay on MOLT-4 leukemia; 107% in the assay with RPMI-8226 leukemia; 95.3% in the assay with OVCAR-8 ovarian. Further, the growth with OVCAR-5 ovarian was 113%; in the assay on OVCAR-4 ovarian, 115%; in the assay with SK-OV-3 ovarian it was 73.5%; with IGROV1 ovarian, 103%; with OVCAR-3 ovarian, 105%; with HS 578T breast, 92.9%. In addition, the growth in the assay on NCI/ADR-RES ovarian was 89.3%.
For the molecule `Cc1[nH]n(-c2ccccc2)c2nc3nncc3c(-c3ccc(Cl)cc3)c12`, the growth in the assay with SK-MEL-2 melanoma is 123%; in the assay on EKVX NSCLC, 97%; in the assay on SN12C renal, 93.1%; in the assay on UO-31 renal, 96.6%; in the assay on TK-10 renal it was 112%; with ACHN renal it was 104%. Further, the growth is 90.3% with CAKI-1 renal; 102% in the assay on A498 renal; 89.7% in the assay with CCRF-CEM leukemia; 101% with MOLT-4 leukemia; 80.6% in the assay on RPMI-8226 leukemia; 89.8% in the assay with OVCAR-8 ovarian. In addition, the growth in the assay with OVCAR-5 ovarian is 99.1%; in the assay on OVCAR-4 ovarian, 107%; in the assay on SK-OV-3 ovarian, 105%; in the assay with IGROV1 ovarian, 124%; in the assay with OVCAR-3 ovarian, 121%; in the assay with HS 578T breast it was 110%. Besides, the growth with NCI/ADR-RES ovarian is 93.6%.
As to `O=C(O)c1ccc(=O)[nH]n1`, the growth was 116% with SK-MEL-2 melanoma; 116% with EKVX NSCLC; 94.3% in the assay with SN12C renal; 88.3% in the assay with UO-31 renal; 117% with TK-10 renal; 98.8% in the assay on ACHN renal. Also, the growth was 109% in the assay on CAKI-1 renal; 105% in the assay with A498 renal; 112% with CCRF-CEM leukemia; 89% with MOLT-4 leukemia; 107% in the assay with RPMI-8226 leukemia; 103% in the assay with OVCAR-8 ovarian. Moreover, the growth was 104% with OVCAR-5 ovarian; 113% with OVCAR-4 ovarian; 106% in the assay on SK-OV-3 ovarian; 137% in the assay with IGROV1 ovarian; 115% in the assay on OVCAR-3 ovarian; 111% in the assay with HS 578T breast. Besides, in the assay on NCI/ADR-RES ovarian, the growth was 109%.
For `Nc1ccc(Nc2nccc(-c3ccc4ccccc4c3)n2)cc1`, the growth in the assay with SK-MEL-2 melanoma is 5.47% (active); with EKVX NSCLC, 61%; in the assay on SN12C renal, 46.8%; in the assay on UO-31 renal, 45.7%; in the assay on TK-10 renal, 58.7%; in the assay on ACHN renal, 45.6%. Besides, the growth with CAKI-1 renal is 32%; with A498 renal, 16.6%; in the assay with CCRF-CEM leukemia, 27.3%; in the assay with MOLT-4 leukemia, 20.2%; with RPMI-8226 leukemia it was 29.7%; in the assay on OVCAR-8 ovarian, 48.2%. Further, the growth in the assay with OVCAR-4 ovarian was 56.4%; in the assay on SK-OV-3 ovarian, 60.7%; in the assay with IGROV1 ovarian it was 38.2%; in the assay with OVCAR-3 ovarian, 46.9%; in the assay on HS 578T breast it was 43.1%; with NCI/ADR-RES ovarian, 18.4%.
For `NC(=S)N/N=C/c1cc(-c2cccc(N)c2)ccn1`, the growth in the assay on SK-MEL-2 melanoma was 45.5%; with EKVX NSCLC, 37.8%; with SN12C renal, 16.7%; in the assay with UO-31 renal, 12.4%; in the assay on TK-10 renal, 46.6%; in the assay on ACHN renal, 7.92% (active). Further, the growth is -9.57% (active) with CAKI-1 renal; 37.3% with A498 renal; 6.08% (active) in the assay with CCRF-CEM leukemia; 7.42% (active) in the assay on MOLT-4 leukemia; 12.2% in the assay with RPMI-8226 leukemia; 21.6% with OVCAR-8 ovarian. Further, the growth is 46.1% in the assay on OVCAR-5 ovarian; 47.3% in the assay on OVCAR-4 ovarian; 27.5% with SK-OV-3 ovarian; 16% with IGROV1 ovarian; 40.8% in the assay with OVCAR-3 ovarian; 38.1% with HS 578T breast. Also, in the assay on NCI/ADR-RES ovarian, the growth is 21.2%.
Take `CC[C@H](Nc1nc(N)nc(C)c1C#N)c1nc2cccc(NCc3ccc(C(=O)NO)cc3)c2c(=O)n1-c1ccccc1`: the growth in the assay with SK-MEL-2 melanoma is 27.8%; in the assay on EKVX NSCLC, 35.6%; in the assay with SN12C renal, 11.4%; in the assay on UO-31 renal, 4.77% (active); with TK-10 renal, 1.89% (active); in the assay with ACHN renal, 4.61% (active). The growth with CAKI-1 renal is 13.2%; in the assay with A498 renal, -38.6% (active); with CCRF-CEM leukemia, 0.318% (active); with MOLT-4 leukemia it was 0.225% (active); in the assay on RPMI-8226 leukemia it was 4.78% (active); in the assay on OVCAR-8 ovarian it was -25.7% (active). The growth in the assay with OVCAR-5 ovarian is 16.8%; with OVCAR-4 ovarian it was 15.5%; with SK-OV-3 ovarian, -12% (active); with IGROV1 ovarian, -50.5% (active); with OVCAR-3 ovarian it was 0.5% (active); with HS 578T breast, -8.46% (active). Moreover, the growth with NCI/ADR-RES ovarian was 74.7%.
